How the values were obtained:
Assay in all cases: PBM binding z-score (relative to random genomic background probes); higher = stronger binding; sequences stand for … in GC…GCGATTGACAGCGTAGAATGAAGG
[1] = tested on: PPARg:RXRa DBDmut IVT, anti-RXR (DBD mutation: RXRa K156A/R161A, NR concentration 270 nM, RXRa partner concentration 90 nM)
Procedure, shortened: (§1)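 Binding z-scores take random background probes as their reference. They come from custom Agilent 4×180K protein-binding microarrays incubated 1 h with ligand-free nuclear receptor dimers, with antibodies against each partner (one per run) detecting binding. Scanned fluorescence was regression-normalized.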

[2] = tested on: PPARg:RXRa IVT, anti-PPARg (NR concentration 270 nM, RXRa partner concentration 90 nM)
Procedure, shortened: as §1

[3] = tested on: PPARg DBDmut:RXRa IVT, anti-PPARg (DBD mutation: PPARg1 K132A/R137A, NR concentration 270 nM, RXRa partner concentration 90 nM)
Procedure, shortened: as §1

[4] = tested on: PPARg DBDmut IVT, anti-PPARg (DBD mutation: PPARg1 K132A/R137A, NR concentration 270 nM)
Procedure, shortened: as §1

[5] = tested on: PPARg homodimer (NR concentration 180 nM)
Procedure, shortened: as §1

[6] = tested on: PXR:RXRa (NR concentration 270 nM, RXRa partner concentration 90 nM)
Procedure, shortened: as §1

[7] = tested on: PXR homodimer (NR concentration 270 nM)
Procedure, shortened: as §1

[8] = tested on: RARa:RXR (NR concentration 270 nM, RXRa partner concentration 90 nM)
Procedure, shortened: as §1

[9] = tested on: RARa homodimer (NR concentration 270 nM)
Procedure, shortened: as §1

[10] = tested on: RARb:RXRa (NR concentration 270 nM, RXRa partner concentration 90 nM)
Procedure, shortened: as §1

Sequence | PBM binding z-score [1] | PBM binding z-score [2] | PBM binding z-score [3] | PBM binding z-score [4] | PBM binding z-score [5] | PBM binding z-score [6] | PBM binding z-score [7] | PBM binding z-score [8] | PBM binding z-score [9] | PBM binding z-score [10]
ATATGTAGGTTAAGGGTCATTTAGGTTGGTTCGC | 7.27 | 7.94 | 3.6 | 3.31 | 3.63 | 5.37 | 2.03 | 5.61 | 2.42 | 3.61
ATACCAAGGTGATCCTGAGGTCGTTGATACTAAC | 0.567 | 1.08 | 0.87 | 0.266 | 0.931 | 3.21 | 1.41 | 2.34 | 0.52 | 1.39
ATCGAAAGGTCGACGAGGTGAGCATACACCGTTT | 0.211 | 2.48 | 1.06 | 0.825 | 1.88 | 2.91 | 0.446 | 3.9 | 0.74 | 3.9
CAAACTAGGTCACAGAGGTCAAGGTCCGTGCGTA | 8.45 | 9.01 | 2.38 | 2.54 | 4.67 | 6.54 | 10 | 7.58 | 2.96 | 5.46
CAAACTAGGTCACGTAAGGTCAAAGTCGAATGAC | 8.55 | 9.19 | 2.78 | 1.76 | 2.46 | 6.83 | 2.57 | 6.43 | 1.84 | 5.38
TCTGCTAGGTCAACGATGTTCAGCTAATCTGCTA | 4.36 | 4.43 | 0.0539 | 0.546 | 0.745 | 1.4 | -0.689 | 2 | -0.343 | 4.15
CGTCAAAGTTCAATTAAGGTAACGTAAAGCACGC | 0.465 | 2 | 1.09 | 1.89 | 3.06 | 5.26 | 3.98 | 3.88 | 1.69 | 4.78
CGAACGAGGGCATGAGATGATAGCAAATGCCGAT | 2.91 | 1.69 | 0.746 | -0.282 | 0.685 | 0.00253 | -0.206 | 0.422 | 0.183 | 1.79
GCTATTAGTTGAAAGGGCAACCGCATGATTCTCG | 0.567 | 1.26 | -0.261 | -0.166 | 1.06 | 0.577 | 0.17 | 1.39 | 0.567 | 1.71
TGTCAAAGTTGAAAGGTAACGTAAGTATCCACAC | -0.206 | 3.18 | 0.664 | 0.491 | 0.376 | 1.38 | 0.066 | 2.56 | 0.0354 | 2.15
TCGAGTAGGTAAGGGGCATTCAGAATGGCGTCGA | 1.59 | 0.472 | -0.991 | -1.03 | 0.148 | -0.173 | -0.537 | -0.00481 | -0.369 | 0.496
AGACTGAGGTTATACGTAGATCAGGGAAGAAAGT | 0.425 | 0.435 | 0.201 | 0.0103 | 0.623 | 1.09 | 0.133 | 1.68 | 0.064 | 1.46

— the supplement of paper PMC6555819
